Experimental data reported in PubChem BioAssay AID588342 (National Center for Advancing Translational Sciences (NCATS), 2011).
About 25,000 (6.9%) of roughly 360,000 compounds were called active. A call without a number means that no potency is given here. Inconclusive results (about 9%) are left out. Calls follow the shape of the dose curve; as a rule, active = well fitted inhibition curve with a large enough effect; inconclusive = small, poorly fitted or top-dose-only effect; inactive = flat fitted curve, though single readings scatter. Many of the other results were omitted from the sample, so actives are more common in it than they were.

Each compound was assayed against Luciferin 4-monooxygenase (Photinus pyralis) (UniProt P08659) (assay: qHTS profiling assay for firefly luciferase inhibitor/activator using purifed enzyme and Km concentrations of substrates (counterscreen for miR-21 project)). Settings: purified FLuc, luminescence inhibition; series mostly up to 57.5 µM.
Procedure, shortened: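 Biochemical qHTS of compounds, final roughly 60 µM downward over six points, against 10 nM purified firefly luciferase using Km concentrations of substrates (10 uM D-luciferin, 10 uM ATP) in Tris acetate pH 7.5 buffer; luminescence output.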
Also: nearly all actives have a fitted effect of over 55% in size.
Potency is read from the fitted curve at half-maximal effect.

Sequence of Luciferin 4-monooxygenase (Photinus pyralis) (P08659 whole entry, looked up): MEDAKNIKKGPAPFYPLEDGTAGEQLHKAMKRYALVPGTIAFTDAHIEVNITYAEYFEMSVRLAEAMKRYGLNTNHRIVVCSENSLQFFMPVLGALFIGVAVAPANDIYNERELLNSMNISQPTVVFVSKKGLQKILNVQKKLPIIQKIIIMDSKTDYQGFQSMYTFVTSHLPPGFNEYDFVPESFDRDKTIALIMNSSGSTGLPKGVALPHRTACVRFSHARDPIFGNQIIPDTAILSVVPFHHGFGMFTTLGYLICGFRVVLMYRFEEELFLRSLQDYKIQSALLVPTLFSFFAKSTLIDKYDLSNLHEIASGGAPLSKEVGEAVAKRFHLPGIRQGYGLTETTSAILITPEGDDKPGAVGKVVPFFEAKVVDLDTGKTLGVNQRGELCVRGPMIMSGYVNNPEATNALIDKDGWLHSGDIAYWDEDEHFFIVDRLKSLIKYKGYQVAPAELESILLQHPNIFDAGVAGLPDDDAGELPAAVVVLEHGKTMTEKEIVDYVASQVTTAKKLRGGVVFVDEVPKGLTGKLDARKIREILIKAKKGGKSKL

Question: How did the Potency turn out when COc1cc(/C=N\NC(=O)c2nonc2N)c(OC)cc1Br was run?
Answer: The Potency was “inactive”.

Question: With CCCc1cc(=S)n2c([nH]c3ccccc32)c1C#N as the compound, how does the Potency read?
Answer: The Potency was 19 µM (active).

Question: How did the Potency turn out when O=S(=O)(N1CCCCC1)N1CCNCC1 was run?
Answer: The Potency was “inactive”.

Question: NC(=O)Cc1ccc2sc(-c3ccccc3)nc2c1 was tested. Which Potency did it give?
Answer: Its Potency is 5.36 µM (active).

Question: How did the Potency turn out when CCc1ccc(C(=O)COC(=O)c2ccco2)cc1 was run?
Answer: Its Potency is 0.478 µM (active).

Question: How did the Potency turn out when CCOc1ccccc1C(=O)NC1(C(F)(F)F)NC(=O)N(CCc2ccc(OC)c(OC)c2)C1=O (stereo not given) was run?
Answer: The Potency was “inactive”.

Question: How did the Potency turn out when Cc1nc2ccc(C(=O)N3CCSCC3)cc2s1 was run?
Answer: The Potency was “inactive”.

Question: Which Potency does the source give for CCC(=O)c1ccc(OC(=O)/C=C/c2cc(OC)c(OC)c(OC)c2)cc1 here?
Answer: Its Potency is “inactive”.

Question: CCCCCOC(=O)NCCOC(=O)Nc1ccc(C(=O)OCC)cc1 was tested. Which Potency did it give?
Answer: Its Potency is “inactive”.

Question: Which Potency does the source give for CCOC(=O)N1CCN(Cc2nnc(-c3ccccc3Cl)o2)CC1 here?
Answer: Its Potency is “inactive”.

Question: With COc1ccc2c(c1)CCc1c(C(=O)N3CCCC3)noc1-2 as the compound, how does the Potency read?
Answer: The Potency was 12 µM (active).

Question: With CCOC(=O)c1csc(NC(=O)Nc2cccc(OC)c2)n1 as the compound, how does the Potency read?
Answer: Its Potency is “inactive”.

Question: For O=C(/C=C/c1cn(CC(O)CN2CCc3ccccc32)c2ccccc12)c1ccc(Br)cc1 (stereo not given), which Potency is on record?
Answer: Its Potency is “inactive”.

Question: How did the Potency turn out when O=c1oc2ccccc2cc1-c1cn(-c2ccccc2)c(=S)[nH]1 was run?
Answer: The Potency was 0.849 µM (active).

Question: Which Potency does the source give for Cc1nc(Cl)cc(N/N=C/c2ccccc2)n1 here?
Answer: The Potency was 16.9 µM (active).

Question: For CCCCCCn1cc(C(=O)O)c(=O)c2cc(F)c(N3CCCCC3)cc21, which Potency is on record?
Answer: Its Potency is “inactive”.

Question: With Cc1ccc(S(=O)(=O)c2nc(-c3cccs3)oc2N2CCCCC2)cc1 as the compound, how does the Potency read?
Answer: The Potency was “inactive”.

Question: How did the Potency turn out when Cn1c(=O)[nH]c(=O)c2c1[nH]c(=S)n2Cc1ccccc1 was run?
Answer: Its Potency is “inactive”.

Question: For COc1ccc(S(=O)(=O)NC(C)C(=O)N2CCCCCC2)cc1 (stereo not given), which Potency is on record?
Answer: Its Potency is “inactive”.

Question: CCN(C(=O)COC(=O)c1sccc1C)c1c(N)n(Cc2ccccc2)c(=O)[nH]c1=O was tested. Which Potency did it give?
Answer: The Potency was “inactive”.

Question: COc1cccc2c1cc1c(=O)n(CC(=O)N3CCN(c4cccc(Cl)c4)CC3)nc(C)n12 was tested. Which Potency did it give?
Answer: Its Potency is “inactive”.

Question: COc1ccccc1-c1nnc(SCC(N)=O)o1 was tested. Which Potency did it give?
Answer: Its Potency is “inactive”.

Question: With Cc1onc(-c2ccccc2Cl)c1C(=O)OCc1nnc(-c2ccccc2)o1 as the compound, how does the Potency read?
Answer: Its Potency is “inactive”.

Question: With Cc1ccc(CN(C(=O)COc2ccc(Cl)cc2C)C2CCS(=O)(=O)C2)o1 (stereo not given) as the compound, how does the Potency read?
Answer: The Potency was “inactive”.

Question: With COc1ccc(/C=C/c2nc(C#N)c(NCc3ccc(F)cc3)o2)cc1OC as the compound, how does the Potency read?
Answer: Its Potency is “inactive”.

Question: With CCc1cc(=O)oc2c(C)c(OCC(=O)NCCN3CCOCC3)ccc12 as the compound, how does the Potency read?
Answer: Its Potency is “inactive”.

Question: For COc1ccc2nc(Nc3nc(-c4cc5ccccc5oc4=O)cs3)sc2c1, which Potency is on record?
Answer: The Potency was 0.849 µM (active).

Question: Cc1ccccc1CCNC(=O)C1CCN(c2nc3ccccc3nc2C(F)(F)F)CC1 was tested. Which Potency did it give?
Answer: Its Potency is “inactive”.

Question: O=C(NNC(=O)c1ccc(-n2cncn2)c([N+](=O)[O-])c1)c1ccccc1 was tested. Which Potency did it give?
Answer: Its Potency is “inactive”.

Question: How did the Potency turn out when CCCN(CCC)CCCNC(=O)Cn1ncc2c3ccccc3n(Cc3ccccc3)c2c1=O was run?
Answer: Its Potency is “inactive”.

Question: Which Potency does the source give for O=C(COC(=O)/C=C/c1ccc2c(c1)OCO2)NC1CCS(=O)(=O)C1 (stereo not given) here?
Answer: The Potency was “inactive”.

Question: How did the Potency turn out when CC(=O)Nc1cccc(C(=O)OCC(=O)c2ccc3c(c2)OCO3)c1 was run?
Answer: Its Potency is 0.135 µM (active).

Question: COc1cc(C(=O)NCCc2csc3nc(-c4ccccc4C)nn23)cc(OC)c1OC was tested. Which Potency did it give?
Answer: Its Potency is “inactive”.

Question: Cc1cc(C(=O)N/N=C/c2cc([N+](=O)[O-])cc(C)c2O)n[nH]1 was tested. Which Potency did it give?
Answer: Its Potency is “inactive”.

Question: With CN(c1ccc2nc3ccccc3c(=O)n2n1)C1CCCCC1 as the compound, how does the Potency read?
Answer: Its Potency is 0.169 µM (active).

Question: COc1ccc(NC(=O)COCc2cc(-c3ccco3)on2)cc1 was tested. Which Potency did it give?
Answer: Its Potency is “inactive”.

Question: Which Potency does the source give for Cc1cccn2c(=O)c(C(=O)NC(C)c3ccccc3)cnc12 (stereo not given) here?
Answer: Its Potency is “inactive”.

Question: Cc1ccc(OCCCC(=O)Nc2ccc(N3CCOCC3)cc2)cc1 was tested. Which Potency did it give?
Answer: Its Potency is “inactive”.

Question: CC(C)N(Cc1nnc(-c2ccccc2Br)o1)C(=O)c1cc(Cl)nc2ccccc12 was tested. Which Potency did it give?
Answer: Its Potency is “inactive”.

Question: Which Potency does the source give for CN(C)c1cccc(C(=O)Nc2nc3ccc(S(=O)(=O)NC(C)(C)C)cc3s2)c1 here?
Answer: Its Potency is “inactive”.

Question: How did the Potency turn out when CNC(=O)c1nnc(Cc2ccc(Cl)cc2)o1 was run?
Answer: Its Potency is “inactive”.

Question: Which Potency does the source give for COc1ccc(CCN=C2SCC(=O)N2Cc2ccccc2)cc1OC here?
Answer: The Potency was “inactive”.

Question: Which Potency does the source give for COC(=O)CN(c1nc(C)c(Cl)c(OC)n1)S(=O)(=O)c1ccc(C)cc1 here?
Answer: Its Potency is “inactive”.

Question: For CCc1ccc(CNC(=O)CCc2nc(-c3cccs3)no2)cc1, which Potency is on record?
Answer: Its Potency is “inactive”.

Question: How did the Potency turn out when CCOc1ccc(NC(=O)C(CC(C)C)N2Cc3ccccc3C2=O)cc1 (stereo not given) was run?
Answer: The Potency was “inactive”.

Question: How did the Potency turn out when Cc1cc(C(=O)Cn2cnc3cc([N+](=O)[O-])ccc3c2=O)c(C)n1CC1CCCO1 (stereo not given) was run?
Answer: Its Potency is “inactive”.

Question: How did the Potency turn out when O=C(CCC(=O)N1CC2CCCN2c2ccccc21)NCc1ccccc1Cl (stereo not given) was run?
Answer: The Potency was “inactive”.

Question: Which Potency does the source give for CCCCOc1ccc(-c2ncc(C(=O)OCC)c(N)n2)cc1 here?
Answer: Its Potency is 2.69 µM (active).

Question: How did the Potency turn out when S=c1[nH]c(-c2cccs2)cn1-c1ccccc1 was run?
Answer: Its Potency is “inactive”.

Question: With COc1ccccc1N=C1SC(C)CN1C(=O)C1CCC1 (stereo not given) as the compound, how does the Potency read?
Answer: Its Potency is “inactive”.

Question: How did the Potency turn out when COc1ccccc1-c1cc2nc(C)c(CCC(=O)O)c(C)n2n1 was run?
Answer: The Potency was 15.1 µM (active).

Question: For CCc1ccccc1NC(=O)Cn1c(=O)n(CC2CCC(C(=O)NCCc3ccccc3)CC2)c(=O)c2ccccc21 (stereo not given), which Potency is on record?
Answer: The Potency was “inactive”.

Question: Which Potency does the source give for Nc1nc(COC(=O)CCC(=O)c2ccc(Cl)cc2)nc(Nc2ccccc2)n1 here?
Answer: The Potency was “inactive”.

Question: O=C(Nc1ccc(N2CCOCC2)cc1)c1ccc(-c2ccccc2[N+](=O)[O-])o1 was tested. Which Potency did it give?
Answer: Its Potency is 3.38 µM (active).

Question: O=C(CN1C(=O)CSc2ncccc21)N1CCOCC1 was tested. Which Potency did it give?
Answer: The Potency was “inactive”.

Question: Which Potency does the source give for O=C(CCc1ccccc1)NCc1ccc2c(c1)CCN2C(=O)c1ccccc1 here?
Answer: The Potency was “inactive”.

Question: CCN(C(=O)CSc1ncn[nH]1)c1cccc2ccccc12 was tested. Which Potency did it give?
Answer: Its Potency is “inactive”.

Question: For CC1CN(C(=S)SCC(=O)c2ccccc2)CC(C)O1 (stereo not given), which Potency is on record?
Answer: The Potency was “inactive”.

Question: For COc1cccc(NC(=O)CN2C(=O)c3ccccc3Sc3ncccc32)c1, which Potency is on record?
Answer: The Potency was “inactive”.

Question: How did the Potency turn out when CC(=O)Nc1nc2ccccc2n1Cc1ccc(C)cc1 was run?
Answer: Its Potency is “inactive”.

Question: How did the Potency turn out when CC(=O)Nc1ccc(S(=O)(=O)Nc2ccc(N3CCOCC3)c(F)c2)cc1 was run?
Answer: The Potency was “inactive”.

Question: Cc1ccc(C(C[N+](=O)[O-])c2c(C)cc3ccccn23)cc1 (stereo not given) was tested. Which Potency did it give?
Answer: The Potency was “inactive”.

Question: With Cc1ccc2nc(-c3ccc(NC(=O)CN(C)S(=O)(=O)c4ccccc4)cc3)sc2c1 as the compound, how does the Potency read?
Answer: Its Potency is 15.1 µM (active).

Question: COc1ccccc1CNC(=O)COc1ccc(C)nc1[N+](=O)[O-] was tested. Which Potency did it give?
Answer: Its Potency is “inactive”.

Question: Cn1cc(CN2CCCCC2c2ccccn2)c(-c2ccc3c(c2)OCCO3)n1 (stereo not given) was tested. Which Potency did it give?
Answer: The Potency was “inactive”.

Question: With O=S(=O)(O)Oc1c[nH]c2ccccc12 as the compound, how does the Potency read?
Answer: The Potency was 12 µM (active).

Question: With NC(=O)Cc1ccc2c(c1)[nH]c1ccccc12 as the compound, how does the Potency read?
Answer: The Potency was “inactive”.

Question: With CC(OC(=O)/C=C/c1ccccc1)C(=O)Nc1ccc(C(N)=O)cc1 (stereo not given) as the compound, how does the Potency read?
Answer: Its Potency is “inactive”.

Question: O=C(CCCCn1c(=O)c2ccccc2n(CC(=O)Nc2cccc(C(F)(F)F)c2)c1=O)NCc1ccc2c(c1)OCO2 was tested. Which Potency did it give?
Answer: The Potency was “inactive”.

Question: Which Potency does the source give for CCOc1ccccc1NC(=O)Cn1c(=O)n(-c2cccc(C)c2)c(=O)c2c1c1cc(OC)ccc1n2C here?
Answer: Its Potency is “inactive”.
